Results from the supplement of paper PMC11732987, “Enantioselective OTUD7B fragment discovery through chemoproteomics screening and high-throughput optimisation” (Communications Chemistry, 2025).

Assays:
Assay in all cases: log2 ratio of Biotin-Ahx-Ub-VS probe labelling (fragment/DMSO); higher = less target engagement (more negative = stronger competition), active = hit call of the paper (q ≤ 0.05, log2 ratio ≤ -1)
Conditions in all cases: compound concentration: 200 uM; treatment time: 3 h
ALG13 = biological target: T1, ALG13 (UniProt Q9NP73)
T1 sequence (whole entry): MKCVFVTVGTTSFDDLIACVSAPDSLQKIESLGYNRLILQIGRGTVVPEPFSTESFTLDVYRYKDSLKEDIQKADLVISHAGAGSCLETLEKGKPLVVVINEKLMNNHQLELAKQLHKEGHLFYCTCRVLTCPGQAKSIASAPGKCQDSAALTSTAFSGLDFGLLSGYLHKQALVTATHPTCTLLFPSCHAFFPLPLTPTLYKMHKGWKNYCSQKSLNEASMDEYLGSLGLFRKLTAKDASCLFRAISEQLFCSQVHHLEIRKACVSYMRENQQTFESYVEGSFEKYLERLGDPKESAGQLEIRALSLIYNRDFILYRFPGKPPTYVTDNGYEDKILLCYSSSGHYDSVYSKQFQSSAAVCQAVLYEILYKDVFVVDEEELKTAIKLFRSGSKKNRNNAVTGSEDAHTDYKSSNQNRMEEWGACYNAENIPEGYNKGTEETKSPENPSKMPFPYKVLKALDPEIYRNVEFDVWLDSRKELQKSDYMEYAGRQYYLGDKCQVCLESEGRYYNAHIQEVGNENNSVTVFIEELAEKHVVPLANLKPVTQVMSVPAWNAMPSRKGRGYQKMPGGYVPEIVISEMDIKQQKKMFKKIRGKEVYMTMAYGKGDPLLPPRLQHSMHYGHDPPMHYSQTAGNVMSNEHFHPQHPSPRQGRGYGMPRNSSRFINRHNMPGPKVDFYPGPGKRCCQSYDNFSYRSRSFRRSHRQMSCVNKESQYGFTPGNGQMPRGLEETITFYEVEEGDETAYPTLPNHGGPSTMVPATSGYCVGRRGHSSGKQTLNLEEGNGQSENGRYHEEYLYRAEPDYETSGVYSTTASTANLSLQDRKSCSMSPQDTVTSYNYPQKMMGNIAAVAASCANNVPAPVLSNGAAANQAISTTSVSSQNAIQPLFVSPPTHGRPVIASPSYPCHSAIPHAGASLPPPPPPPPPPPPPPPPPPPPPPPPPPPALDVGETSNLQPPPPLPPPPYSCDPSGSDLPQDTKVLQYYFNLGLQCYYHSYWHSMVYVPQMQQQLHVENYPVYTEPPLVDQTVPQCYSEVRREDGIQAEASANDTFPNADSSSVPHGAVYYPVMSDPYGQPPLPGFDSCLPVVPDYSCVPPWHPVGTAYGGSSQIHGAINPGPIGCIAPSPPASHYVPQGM
Summary of the method: (§1)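 Lysate from HEK293T cells, 495 µg per sample in Tris/CHAPS/IGEPAL buffer with protease inhibitors, was treated for 3 h in triplicate with fragment at 200 µM or vehicle. Biotin-Ahx-Ub-VS was next added at 0.5 µM final for 1 h. The labelled DUBs were enriched with NeutrAvidin, digested with LysC and trypsin, and run by diaPASEF LC-MS/MS, with values given as average log2 fragment/vehicle ratios by unpaired t-test on global-median-normalised Spectronaut quantities of proteins with ≥2 unique peptides.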

ATXN3 = ATXN3 (UniProt P54252)
ATXN3, sequence (P54252 whole entry): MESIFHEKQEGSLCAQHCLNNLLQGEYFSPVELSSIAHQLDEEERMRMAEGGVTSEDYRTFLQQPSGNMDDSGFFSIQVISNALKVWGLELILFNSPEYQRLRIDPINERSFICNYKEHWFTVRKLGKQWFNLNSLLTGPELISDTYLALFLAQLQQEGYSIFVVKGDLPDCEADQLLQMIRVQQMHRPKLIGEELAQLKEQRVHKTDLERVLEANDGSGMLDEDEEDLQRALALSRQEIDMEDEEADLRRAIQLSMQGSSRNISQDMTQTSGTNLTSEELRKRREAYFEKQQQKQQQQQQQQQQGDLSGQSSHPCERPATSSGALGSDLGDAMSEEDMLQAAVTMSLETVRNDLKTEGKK
Summary of the method: as §1

BAP1 = biological target: T2, BAP1 (UniProt Q92560)
T2 sequence (whole entry): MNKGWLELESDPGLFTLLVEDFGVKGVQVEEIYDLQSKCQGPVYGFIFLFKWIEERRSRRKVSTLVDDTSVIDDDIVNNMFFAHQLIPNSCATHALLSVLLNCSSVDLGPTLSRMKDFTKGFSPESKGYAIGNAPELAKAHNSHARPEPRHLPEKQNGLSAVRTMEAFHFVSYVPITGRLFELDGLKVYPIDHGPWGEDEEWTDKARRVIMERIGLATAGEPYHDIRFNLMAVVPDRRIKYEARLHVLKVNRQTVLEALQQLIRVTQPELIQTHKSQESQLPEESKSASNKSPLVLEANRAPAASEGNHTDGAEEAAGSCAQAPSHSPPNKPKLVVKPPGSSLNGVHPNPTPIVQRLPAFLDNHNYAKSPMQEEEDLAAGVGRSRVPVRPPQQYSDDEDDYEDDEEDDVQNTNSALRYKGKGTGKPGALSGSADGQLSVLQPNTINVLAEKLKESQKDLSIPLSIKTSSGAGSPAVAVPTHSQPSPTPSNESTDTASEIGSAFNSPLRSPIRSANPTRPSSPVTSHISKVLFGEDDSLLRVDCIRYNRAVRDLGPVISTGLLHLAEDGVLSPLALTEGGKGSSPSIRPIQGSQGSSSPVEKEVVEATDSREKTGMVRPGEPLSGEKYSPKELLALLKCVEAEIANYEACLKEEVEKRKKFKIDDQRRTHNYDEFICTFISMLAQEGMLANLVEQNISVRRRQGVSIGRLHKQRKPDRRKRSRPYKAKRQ
Summary of the method: as §1

EIF3F = EIF3F (UniProt O00303)
EIF3F, sequence (O00303 whole entry): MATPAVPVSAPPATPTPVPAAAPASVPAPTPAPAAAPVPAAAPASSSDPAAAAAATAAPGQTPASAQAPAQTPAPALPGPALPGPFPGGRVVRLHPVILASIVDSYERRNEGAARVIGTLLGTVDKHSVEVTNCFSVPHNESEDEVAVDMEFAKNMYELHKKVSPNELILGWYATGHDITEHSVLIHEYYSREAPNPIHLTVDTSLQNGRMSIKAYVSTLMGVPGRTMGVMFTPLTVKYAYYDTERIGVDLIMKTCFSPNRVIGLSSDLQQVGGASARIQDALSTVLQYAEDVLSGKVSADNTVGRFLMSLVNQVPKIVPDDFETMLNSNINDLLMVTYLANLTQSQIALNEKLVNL
Summary of the method: as §1

EIF3H = EIF3H (UniProt O15372)
EIF3H, sequence (O15372 whole entry): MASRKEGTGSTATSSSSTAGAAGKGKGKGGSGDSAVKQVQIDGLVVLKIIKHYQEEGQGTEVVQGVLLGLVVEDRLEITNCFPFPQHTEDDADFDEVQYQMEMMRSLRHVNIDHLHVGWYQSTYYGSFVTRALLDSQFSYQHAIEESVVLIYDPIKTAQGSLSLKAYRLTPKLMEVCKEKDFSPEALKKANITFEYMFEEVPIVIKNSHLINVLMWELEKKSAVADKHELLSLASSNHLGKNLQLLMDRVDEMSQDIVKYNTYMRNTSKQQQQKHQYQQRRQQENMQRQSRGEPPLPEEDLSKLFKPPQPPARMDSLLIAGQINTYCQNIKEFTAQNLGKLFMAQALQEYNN
Summary of the method: as §1

FAM105A = biological target: T3, FAM105A (UniProt Q9NUU6)
T3 sequence (whole entry): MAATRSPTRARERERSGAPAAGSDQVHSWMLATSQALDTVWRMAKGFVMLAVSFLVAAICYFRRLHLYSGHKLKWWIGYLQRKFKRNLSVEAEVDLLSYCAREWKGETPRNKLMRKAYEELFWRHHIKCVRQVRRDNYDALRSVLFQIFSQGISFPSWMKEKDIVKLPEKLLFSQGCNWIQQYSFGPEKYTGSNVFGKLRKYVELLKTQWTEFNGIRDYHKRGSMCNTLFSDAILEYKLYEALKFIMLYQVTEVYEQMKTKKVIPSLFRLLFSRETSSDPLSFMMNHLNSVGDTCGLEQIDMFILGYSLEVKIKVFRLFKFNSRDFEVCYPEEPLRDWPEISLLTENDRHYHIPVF
Summary of the method: as §1

OTUB1 = OTUB1 (UniProt Q96FW1)
OTUB1, sequence (Q96FW1 whole entry): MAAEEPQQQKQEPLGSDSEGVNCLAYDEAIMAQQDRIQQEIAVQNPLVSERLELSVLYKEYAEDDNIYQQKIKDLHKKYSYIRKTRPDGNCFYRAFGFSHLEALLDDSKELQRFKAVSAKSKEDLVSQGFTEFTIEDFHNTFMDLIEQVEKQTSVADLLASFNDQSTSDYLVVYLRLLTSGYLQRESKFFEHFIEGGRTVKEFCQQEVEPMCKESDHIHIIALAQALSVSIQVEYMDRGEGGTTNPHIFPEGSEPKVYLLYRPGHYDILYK
Summary of the method: as §1

OTUD4 = biological target: T4, OTUD4 (UniProt Q01804)
T4 sequence (whole entry): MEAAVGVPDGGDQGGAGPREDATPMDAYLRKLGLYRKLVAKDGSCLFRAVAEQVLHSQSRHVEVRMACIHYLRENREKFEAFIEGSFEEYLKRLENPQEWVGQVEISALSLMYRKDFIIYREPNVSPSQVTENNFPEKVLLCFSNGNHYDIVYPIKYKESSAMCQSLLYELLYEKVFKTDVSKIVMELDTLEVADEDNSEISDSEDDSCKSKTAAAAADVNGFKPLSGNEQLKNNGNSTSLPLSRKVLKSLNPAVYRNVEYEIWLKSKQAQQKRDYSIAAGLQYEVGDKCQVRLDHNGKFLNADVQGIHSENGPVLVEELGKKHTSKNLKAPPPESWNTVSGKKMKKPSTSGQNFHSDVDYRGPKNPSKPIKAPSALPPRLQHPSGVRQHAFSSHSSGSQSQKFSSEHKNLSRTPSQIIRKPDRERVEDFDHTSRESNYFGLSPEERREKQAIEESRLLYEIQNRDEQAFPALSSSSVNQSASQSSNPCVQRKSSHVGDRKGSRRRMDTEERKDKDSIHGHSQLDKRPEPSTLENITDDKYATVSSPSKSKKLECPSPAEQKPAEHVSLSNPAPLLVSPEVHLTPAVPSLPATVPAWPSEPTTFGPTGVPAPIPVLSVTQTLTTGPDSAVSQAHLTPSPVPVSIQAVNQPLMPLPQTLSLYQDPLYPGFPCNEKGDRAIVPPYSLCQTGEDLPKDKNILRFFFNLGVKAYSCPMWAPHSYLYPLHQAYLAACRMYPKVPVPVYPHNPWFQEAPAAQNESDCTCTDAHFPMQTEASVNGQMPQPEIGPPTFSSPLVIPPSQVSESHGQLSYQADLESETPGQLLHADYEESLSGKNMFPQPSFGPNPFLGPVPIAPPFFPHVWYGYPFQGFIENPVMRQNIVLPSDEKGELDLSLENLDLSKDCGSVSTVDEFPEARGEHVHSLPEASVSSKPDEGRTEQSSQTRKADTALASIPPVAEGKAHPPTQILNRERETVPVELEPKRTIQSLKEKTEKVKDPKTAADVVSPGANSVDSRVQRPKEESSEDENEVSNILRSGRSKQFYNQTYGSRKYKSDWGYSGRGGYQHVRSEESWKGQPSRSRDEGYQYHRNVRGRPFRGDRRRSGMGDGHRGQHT
Summary of the method: as §1

OTUD5 = biological target: T5, OTUD5 (UniProt Q96G74)
T5 sequence (whole entry): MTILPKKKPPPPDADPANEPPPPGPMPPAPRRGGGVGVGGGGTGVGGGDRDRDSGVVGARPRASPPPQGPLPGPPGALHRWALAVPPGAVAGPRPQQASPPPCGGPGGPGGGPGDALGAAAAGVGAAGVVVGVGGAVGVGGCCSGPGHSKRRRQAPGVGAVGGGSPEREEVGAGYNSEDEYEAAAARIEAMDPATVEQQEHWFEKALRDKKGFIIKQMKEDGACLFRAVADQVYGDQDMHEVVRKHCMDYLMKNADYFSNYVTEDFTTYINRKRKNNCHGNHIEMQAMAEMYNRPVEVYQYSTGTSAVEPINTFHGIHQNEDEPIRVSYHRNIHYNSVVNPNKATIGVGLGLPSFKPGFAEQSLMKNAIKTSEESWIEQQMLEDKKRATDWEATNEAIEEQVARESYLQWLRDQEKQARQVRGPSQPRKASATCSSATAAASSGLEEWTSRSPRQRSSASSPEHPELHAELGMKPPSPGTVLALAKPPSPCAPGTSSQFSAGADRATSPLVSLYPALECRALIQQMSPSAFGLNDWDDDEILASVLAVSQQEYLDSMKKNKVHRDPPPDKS
Summary of the method: as §1

Measured: log2 ratio of Biotin-Ahx-Ub-VS probe labelling

CC(O)CC1CCN(C(=O)CCl)CC1 (centres undefined)
inactive: ALG13 -0.345 | ATXN3 -0.291 | BAP1 -0.221 | EIF3F -0.0746 | EIF3H 0.247 | FAM105A -0.12 | OTUB1 0.128 | OTUD4 0.0747 | OTUD5 -0.195
